# Several values for one entry are separate records, joined by “and”; a condition that tells them apart may be missing. Equal entries are not always repeated. Hit rate of the full screen: of about 59,000 compounds, about 1,500 (2.5%) were called active. Inconclusive results (about 10%) are left out. The call rests on the fitted dose curve; in most records, active means well fitted inhibition curve with a large enough effect; inconclusive means small, poorly fitted or top-dose-only effect; inactive means flat fitted curve, though single readings scatter. Shown is part of a subset that was picked to be rich in actives. A structure can be active in one record and inactive in another.
# Biological target: N-terminal Xaa-Pro-Lys N-methyltransferase 1 (Homo sapiens) (UniProt Q9BV86)
# Test: Primary qHTS for Inhibitors of N-terminal methyltransferase 1 (NTMT1): MTaseGlo Assay; further: nearly all actives have a fitted effect of over 65% in size
# Settings: NTMT1 MTase-Glo SAH luminescence, purified enzyme; series mostly up to 114 µM; activity change, negative = inhibition: at the top concentration
# From the text: Assay Submitter (PI): Rong Huang Ph.D.
# Purdue University, West Lafayette, IN 47907
# The N-terminal methytransferase 1 is the first methyltransferase that methylates protein alpha-N-amines and plays an important role in regulating cell mitosis, chromatin interactions and DNA repair. It is observed to be over-expressed in various cancer patient tissues like malignant melanoma and colorectal cancer tissues. Knockdown of NTMT1 in cancer cells causes cell mitotic defects and enhances sensitivity to DNA damaging chemotherapeutics. […] These critical cellular processes in which NTMT1 is implicated, coupled with emerging links to cellular dysfunction, strengthen the inference that NTMT1 is a compelling novel anticancer target. Progress have been made in understanding the molecular properties of NTMT1 and the biological consequences of protein alpha-N-terminal methylation, but there are no specific small molecule probes available for NTMT1 to fully characterize its MTase activity. To address this unmet need, a panel of assay is created and established to enable quantitative high-throughput screening (qHTS) for novel, potent, and selective small molecule NTMT1 inhibitors. Two orthogonal qHTS that use different reagents (ThioGlo vs. MTaseGlo) are developed for primary robotic screening against the NCATS chemical library of more than 400,000 small molecules. Identified inhibitors are reacquired, validated, and further characterized.
# MTaseGlo Assay is a luminescence screen that measure the activity of methyltransferases based on the reaction product S-adenosyl homocysteine (SAH). The substrate SAM is converted to SAH upon enzyme activation. MTase-Glo reagent and detection solution convert SAH to ATP and measure the light from the luciferase reaction.
# Materials: NTMT1 enzyme, substrate SPKRIA, control peptide RCC1-6 is provided by the Huang laboratory.
# SEQUENCE No. (e.g., 1, 2, 3, etc.); […] (e.g., Cells, Incubation, Reagent, etc.); VALUE; DESCRIPTION
# 1; Enzyme; 3 uL; Dispense enzyme mixture (final concentrations of 125 nM NTMT1 and 100 uM SAM) into Greiner 1536-well white / solid bottom assay plate (Greiner Bio One, Monroe, NC).
# 2; Compounds; 23 nL; Compounds and controls were transferred via a Kalypsys Pin Tool (Wako USA) equipped with a 1536-slotted pin array (Wako Automation, Richmond, VA)
# 3; Incubation; 15 min; Incubate at room temperature
# 4; Substrate; 1 uL; Dispense 1 uL of substrate at final concentration of 1 uM. Buffer solution was dispensed in control wells. The assay plate was covered with metal lids.
# 5; Incubation; 30 min; Incubate at room temperature, protected from lights.
# 6; Reagent; 1 uL; Dispensed 5x MTase-Glo detection reagent (R) into the assay plate. The plate was covered with metal lids.
# 7; Incubation; 30 min; Incubate the assay plates at room temperature in the dark to allow for SAH to be converted to ADP.
# 8; Reagent; 5 uL; Dispense 5 uL of 1x MTase-Glo Detection Solution (R) to allow for ADP to be converted to ATP which was then detected with a luciferase reaction.
# 9; Centrifuge; 15 sec; Centrifuge the assay plate for 15 seconds at 1000 RPM.
# 10; Incubation; 30 min; Assay plates were incubation at room temperature in the dark.
# 11; Detection; Luminescence; Plates were read on ViewLux detector (PerkinElmer). Data were normalized to no-enzyme (0% activity) and no-inhibitor (DMSO; 100%) controls, and the resulting percent inhibition data were fitted to a 4-parameter Hill equation using GraphPad Prism.
# Potency means the concentration at half of the fitted maximal effect.
# Sequence of N-terminal Xaa-Pro-Lys N-methyltransferase 1 (Homo sapiens) (Q9BV86 whole entry, looked up): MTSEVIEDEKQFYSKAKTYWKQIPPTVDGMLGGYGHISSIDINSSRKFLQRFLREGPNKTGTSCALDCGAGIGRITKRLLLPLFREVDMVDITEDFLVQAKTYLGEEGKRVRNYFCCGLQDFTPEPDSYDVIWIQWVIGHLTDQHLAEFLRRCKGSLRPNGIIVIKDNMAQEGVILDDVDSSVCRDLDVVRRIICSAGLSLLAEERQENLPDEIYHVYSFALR
Compound,"activity change, negative = inhibition",Potency
Cc1cc(Oc2ccc3nc(COc4ccc(CC5SC(=O)NC5=O)cc4)n(C)c3c2)cc(C)c1N (stereo unspecified),-20.2% (inactive),
O=S(=O)(NC1CCN(S(=O)(=O)c2ccc3c(c2)OCCO3)CC1)c1c(F)cccc1F,0.994% (inactive),
O=C(CNC(=O)c1ccc(Cl)cc1Cl)OC(C(=O)Nc1cc(C(F)(F)F)ccc1Cl)c1ccccc1 (stereo unspecified),14.1% (inactive),
O=C(NC(c1ccco1)c1cc(Cl)c2cccnc2c1O)c1ccccc1 (stereo unspecified),18.9% (inactive),
O=C1NS(=O)(=O)c2cc(Cl)ccc21,9.66% (inactive),
COc1ccc(C2Nc3ccccc3C(=O)N2Cc2ccco2)cc1COc1cccc(NC(C)=O)c1 (stereo unspecified),-15% (inactive),
N#Cc1ccc(N[S+](=O)([O-])c2ccc(Nc3nc(-c4ccccc4)cs3)cc2)cc1,-3.5% (inactive),
CCOc1cc2[nH]c(=O)n(Cc3ccc(C(=O)NCCN(CC)CC)cc3)c(=O)c2cc1OCC,0.768% (inactive),
COc1cccc(C(=O)Nc2ccc3nc4n(c(=O)c3c2)CCCCC4)c1,,50.1 µM (active)
OCc1cnc(SCc2ccc(F)cc2)n1Cc1ccc(F)cc1,,89.1 µM (active)
C[S+](=O)([O-])c1ccc(-c2ccc(=O)n(CC(=O)NCCc3ccccc3)n2)cc1,15.9% (inactive),
O=C1COc2cc([S+](=O)([O-])Nc3ccc(Cl)c(Cl)c3)c(Cl)cc2N1,-15.7% [at 57.5 µM] (inactive),
COc1ccc(NC(=O)c2cnn3c(-c4ccccc4)cc(C)nc23)cc1,0.228% (inactive),
CCN(CC)c1ccc(NC(=O)CN(C)Cc2c(O)ccc3ccccc23)cc1,12.2% (inactive),
CCOc1ccc(CCNC(=O)c2cnon2)cc1OCC,,inactive
COc1ccc(C(=O)N(Cc2ccccc2)Cc2ccc(OC)c(COc3ccc(NC(C)=O)cc3)c2)c(O)c1,-0.368% (inactive),
COc1ccc2c(c1)Cc1sc(NC(=O)c3ccccc3Br)nc1-2,,50.1 µM (active)
CCc1ccc(NC(=O)c2cnn3c(C)cc(-c4ccccc4)nc23)cc1,-14.4% (inactive),
O=[S+]([O-])(c1ccc(OC(F)(F)F)cc1)N1CCN([S+](=O)([O-])c2ccc3c(c2)OCCO3)CC1,-8.07% (inactive),
Cc1cc(-c2nnc3n2CCCCC3)c(C)n1-c1cccc(Cl)c1,-10.6% (inactive),
CN(C)CC(=O)NC1CCCc2c1cnn2-c1ccc(F)cc1F (stereo unspecified),16.2% (inactive),
O=S(=O)(NCCCCCCNS(=O)(=O)c1c(F)cccc1F)c1ccc2c(c1)OCCO2,8.56% (inactive),
Cn1c2cc(B(O)O)sc2c2cnn(Cc3ccccc3F)c(=O)c21,17.4% (inactive),

Compound,"activity change, negative = inhibition",Potency
COc1ccc(C2Nc3ccccc3C(=O)N2Cc2ccc(CNC(=O)CO)cc2)cc1COc1ccc(NC(C)=O)cc1 (stereo unspecified),12% (inactive),
O=S1(=O)N=C(Oc2cccc(Br)c2)c2ccccc21,-6.08% (inactive),
CN(C)c1ccc(C(=O)NCC(=O)OC(C(=O)Nc2cc(C(F)(F)F)ccc2Cl)c2ccccc2)cc1 (stereo unspecified),6.51% [at 57.5 µM] (inactive),
CC(C)c1ccc(C2CC(=O)N3CN(C4CCCCC4)CSC3=C2C#N)cc1 (stereo unspecified),,11.2 µM (active)
CC(C)(C)c1nc(-c2cccc(NS(=O)(=O)c3c(F)cccc3F)c2F)c(-c2ccnc(N)n2)s1,,inactive and 39.8 µM (active)
CCOC(=O)c1scc(-c2ccccc2)c1S(=O)(=O)Nc1ccccc1F,0.149% (inactive),
Cc1c(C)n(Cc2ccc(Cl)cc2)c2ccc(C(=O)N3CCN(c4ccccc4F)CC3)cc12,13% (inactive),
N#Cc1ccccc1CNc1nc2ncc(Br)cc2[nH]1,11.6% (inactive),
Cc1cccc(C(=O)Nc2ccc(S(=O)(=O)N3CCCCC3c3cccnc3)cc2)c1 (stereo unspecified),-6.08% (inactive),
CC(=O)c1cccc(-c2ccc(-c3nc4ccccc4c(=O)[nH]3)o2)c1,-12.8% (inactive),
COc1ccc(NC(=O)CSc2nc3ccccc3[nH]2)cc1,3.79% (inactive),
NC(=O)C1CCN(c2cc(-c3ccc4c(c3)OCCCO4)ncn2)CC1,-0.544% [at 57.5 µM] (inactive),
COc1ccc(-c2nc3c(c(SCC(=O)Nc4ccc(C(=O)O)cc4)n2)Cc2ccccc2O3)cc1,,11.2 µM (active)
Cc1ccc(S(=O)(=O)NC(N)=NCCC[C@@H](NC(=O)CNC(=O)c2ccccc2)C(=O)Nc2cc(C(F)(F)F)ccc2Cl)cc1,2.85% (inactive),
CCOc1ccc(CCNC(=O)c2cc3ccccc3n2Cc2ccc(Cl)c(F)c2)cc1OCC,5.24% (inactive),
COc1ccc(C(CC(=O)N2CC(C)CC(C)C2)c2c(O)cc(OC)cc2OC)cc1 (stereo unspecified),-7.84% [at 228 µM] (inactive),
Oc1ccc(/C=C/c2c(F)cccc2F)c2cccnc12,8.34% [at 57.5 µM] (inactive),
Cc1nc(-c2ccccc2C(C)C)nc(NCc2ccc(-c3cccnc3)cc2)c1C,6.7% [at 57.5 µM] (inactive),
Cc1c(Cl)cccc1S(=O)(=O)Nc1nc(CCN2CCOCC2=O)cs1,1.44% (inactive),
Cc1ccc(C)c(NC(=O)Cn2ccn(-c3ccc(F)cc3)c(=O)c2=O)c1,-3.87% (inactive),
O=C(Nc1ccccn1)c1sc2ccc([N+](=O)[O-])cc2c1Cl,3.22% (inactive),
COc1ccccc1-c1c[nH]c2ncc(-c3cncc(C(=O)N(C)C)c3)cc12,,39.8 µM (active)
COc1cccc(C(=O)NC2CCN(C#N)CC2)c1,12.7% (inactive),

# Reference: PubChem BioAssay AID1645870 (National Center for Advancing Translational Sciences (NCATS), 2021)
